Source: PubChem BioAssay
Tb PYK inh: blocks Trypanosoma brucei pyruvate kinase; Potency, µM (highest dose often 76.8 µM), for the others: at the top dose activity, negative = inhibition, hits mostly inhibitors; AID 624173; TbPYK enzyme, Kinase-Glo Plus ATP luminescence, 45 min; Q57TT1; actives 0.12% (n = 410,000); further: nearly all actives have a fitted effect of over 50% in size
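TbPYK + substrate in 50 mM TEA pH 7.2, 100 mM KCl, 10 mM MgCl2, 0.05% BSA, 0.01% Tween-20; cpd pinned; ADP 130 uM final; 45 min RT; Kinase-Glo Plus 10 min; luminescence endpoint.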
Sm TGR block: blocks Schistosoma mansoni thioredoxin glutathione reductase; Potency, µM (doses to about 114 µM), without a hit: at the highest dose activity change, negative = inhibition, actives largely listed as inhibitors; purified TGR, DTNB reduction, TNB absorbance 405 nm; Q962Y6; actives 3% (n = 360,000); further: nearly all actives have a fitted effect of over 60% in size
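TGR 20 nM + NADPH 100 uM (dispensed conc.), cpd preinc 15 min RT; start with NADPH (500 uM addition) then DTNB (15 mM addition). Kinetic TNB absorbance, 405 nm filter. Four-parameter Hill fit across titration.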
LmPK inhibitor: blocks Leishmania mexicana pyruvate kinase activity; actives 0.37% (n = 290,000); Q27686; purified LmPK, Kinase-Glo ATP luminescence, 1 h; Potency, µM (series often up to 57.5 µM), inactives show at the highest dose activity change, negative = inhibition, most hits filed as inhibitors
Target sequence (Q27686 whole entry, looked up): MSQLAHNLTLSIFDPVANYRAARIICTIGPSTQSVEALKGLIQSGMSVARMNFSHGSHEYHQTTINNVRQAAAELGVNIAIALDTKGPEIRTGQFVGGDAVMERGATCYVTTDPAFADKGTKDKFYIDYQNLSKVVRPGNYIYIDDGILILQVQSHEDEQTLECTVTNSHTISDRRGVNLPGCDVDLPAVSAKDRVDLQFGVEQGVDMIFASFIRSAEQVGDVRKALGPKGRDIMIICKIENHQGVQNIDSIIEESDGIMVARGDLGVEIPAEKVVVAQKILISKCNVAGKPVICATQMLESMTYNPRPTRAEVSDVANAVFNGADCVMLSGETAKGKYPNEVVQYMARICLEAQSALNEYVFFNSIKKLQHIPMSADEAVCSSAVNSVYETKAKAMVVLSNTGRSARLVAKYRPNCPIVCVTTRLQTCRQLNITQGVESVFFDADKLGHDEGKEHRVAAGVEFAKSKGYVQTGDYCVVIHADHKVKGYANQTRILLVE
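In 50 mM imidazole pH 7.2 with 7 mM MgCl2, LmPK (0.1 nM) turned over PEP (0.5 mM) and ADP (0.1 mM) for 1 h at room temperature. Luciferase read-out of ATP.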
AMA1-RON2 inh: disrupts binding of P. falciparum AMA1 to RON2. AlphaScreen AMA1-biotinylated RON2 peptide binding. Potency, µM (top dose mostly 58.2 µM), for the others: top-dose activity change, negative = inhibition, most hits filed as inhibitors. actives 0.2% (n = 360,000). AID 720542;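 further: 0% = vehicle wells and -100% = peptide control; nearly all actives have a fitted effect of over 45% in size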
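AMA1 (3D7) with his tag at 25 nM final met compounds first, then biotinylated RON2 peptide at 25 nM; detection used donor plus acceptor beads, 10 µg/mL apiece, read by AlphaScreen after 30 min at room temperature.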
RE007 growth inh: less growth of the S. pombe RE007 Vpr strain. S. pombe RE007 Vpr strain, BacTiter-Glo ATP luminescence, 24 h. Potency, µM (top dose mostly 92.2 µM), for the others: top-dose activity change, negative = less growth, hits mostly inhibitors. actives 0.21% (n = 360,000); active means well fitted falling curve with a large enough effect; inconclusive means small, poorly fitted or top-dose-only effect; inactive means no such curve, though single readings can be large or run the other way; further: nearly all actives have a fitted effect of over 50% in size
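Fission yeast strain RE007, carrying one chromosomally integrated HIV-1 vpr copy, was seeded at OD 0.01 in PMG+AL medium with 23 nL pinned compound. After 24 h at 30 °C and 99% humidity, viability was read by BacTiter-Glo luminescence.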
* hit, by the source's call; [ ] = another dose, or the depositor's remark. Shown are actives, neighbours in structure and some others; about 3.2% of the full set was active somewhere. Unless noted, the call rests on the fitted dose curve; in most records, active means well fitted curve in the direction sought with a large enough effect; inconclusive means small, poorly fitted or top-dose-only effect, or another doubt; inactive means no such curve, though single readings can be large; an effect the other way counts as inactive or inconclusive. Unless noted, on the % scale 0 is the no-effect control and ±100 the full control effect; potency means the concentration at half of the fitted maximal effect.

Results for O=C(CCl)NN=C(c1ccccc1)c1ccccc1 ?
Tb PYK inh: 2%; Sm TGR block: 11µM*; LmPK inhibitor: 7%; AMA1-RON2 inh: 39%; RE007 growth inh: -13%

What do the screens show for `CCN(CC)c1ccc(/C=C(/C#N)C(=O)NC(C)C)o1`?
Tb PYK inh: -2%; LmPK inhibitor: 2%; AMA1-RON2 inh: -19%; RE007 growth inh: 16%

What do the screens show for `CCc1ccc(NC(=O)Cn2c(=O)n(Cc3ccco3)c(=O)c3cccnc32)cc1`?
Tb PYK inh: -1%; Sm TGR block: -15%

What do the screens show for `Cc1ccccc1NC(=O)c1cnc2sc(N3CCCC3)nn2c1=O`?
Tb PYK inh: -6%; Sm TGR block: 7%

What do the screens show for `CCOC(=O)C1CCCN(S(=O)(=O)c2ccc3[nH]c(=O)ccc3c2)C1` (stereo not drawn)?
Tb PYK inh: 0%; Sm TGR block: 12%

Results for O=C(CCNc1ccc(F)cc1)c1ccco1 ?
Tb PYK inh: 5%; Sm TGR block: 4µM*; LmPK inhibitor: -5%; AMA1-RON2 inh: -3%; RE007 growth inh: 6.3µM*

Results for CCc1ccc(NC(=O)c2ccc(F)c(S(=O)(=O)NCCc3ccc(OC)c(OC)c3)c2)cc1 ?
Tb PYK inh: 8%; Sm TGR block: -5%

How did O=C(N/N=C/c1cn(Cc2cccc(F)c2)c2ccccc12)c1cc(O)cc(O)c1 do in these assays?
Tb PYK inh: 1%; Sm TGR block: -29%; LmPK inhibitor: 15%; AMA1-RON2 inh: 25µM*; RE007 growth inh: 30%

How did CC1CN(CCOc2cccc(Oc3ccccc3)c2)CC(C)O1 (stereo not drawn) do in these assays?
Tb PYK inh: -9%; Sm TGR block: 3%; LmPK inhibitor: -3%; AMA1-RON2 inh: 25µM*; RE007 growth inh: -12%

What do the screens show for `COc1ccc(NC(=O)C2CCN(S(=O)(=O)c3ccc4c(c3)CCCC(=O)N4)CC2)cc1OC`?
Tb PYK inh: 13%; Sm TGR block: 13%

How did O=[N+]([O-])c1cccc(-c2n[nH]c(=S)n2-c2ccc(Br)cc2)c1 do in these assays?
Tb PYK inh: inconclusive; Sm TGR block: 0.79µM*; LmPK inhibitor: 5%; AMA1-RON2 inh: 39%; RE007 growth inh: 3%

How did CCCCCCCNC(=O)C1(CC2CC(c3ccc(Cl)cc3)=NO2)CCNCC1 (stereo not drawn) do in these assays?
Tb PYK inh: -9%; Sm TGR block: 40µM*; LmPK inhibitor: 4%; AMA1-RON2 inh: -2%; RE007 growth inh: 2%

Results for CCOC(=O)C(=Cc1ccc(F)cc1)C(=O)OCC ?
Sm TGR block: 16µM*; LmPK inhibitor: -3%

Results for Cc1cc(=O)n2c3c(sc2n1)C(=O)N(Cc1ccccc1)C3=O ?
Sm TGR block: 1.1µM*; LmPK inhibitor: inconclusive

What do the screens show for `O=S(=O)(c1ccc(NC(=S)NC2CC2)cc1)N1CCOCC1`?
Tb PYK inh: -4%; Sm TGR block: 16µM*; LmPK inhibitor: -6%; AMA1-RON2 inh: -2%; RE007 growth inh: 3%

What do the screens show for `COCC(=O)Nc1nc2n(n1)C(c1ccccc1Cl)CC(c1ccc(OC)cc1)N2` (stereo not drawn)?
Tb PYK inh: 1%; Sm TGR block: 40µM*; LmPK inhibitor: 6%; AMA1-RON2 inh: 17%; RE007 growth inh: 12%

What do the screens show for `O=[N+]([O-])c1ccc(Oc2ccc(S(=O)(=O)Nc3ccccc3)cc2)cc1`?
Tb PYK inh: 1%; Sm TGR block: 0%; LmPK inhibitor: 2%; AMA1-RON2 inh: -17%; RE007 growth inh: 5%

Results for Cc1ccc(SC(=O)c2c([N+](=O)[O-])c(C)nn2C)cc1 ?
Tb PYK inh: -1%; Sm TGR block: 5.6µM*; LmPK inhibitor: 2%; AMA1-RON2 inh: -22%; RE007 growth inh: inconclusive

How did Cc1ccc(/C=C/C(=O)O)cc1S(=O)(=O)N(CCO)CCO do in these assays?
Tb PYK inh: 2%; Sm TGR block: 22µM*; LmPK inhibitor: 10%; AMA1-RON2 inh: 14%; RE007 growth inh: -5%

Results for O=C(NCC(c1cccnc1)N1CCN(Cc2ccccc2)CC1)C(=O)Nc1cccc(F)c1 (stereo not drawn) ?
Tb PYK inh: -5%; Sm TGR block: -6%

How did CC1CCC(O)C/C1=C\C=C1/CCCC2(C)C1CCC2C(C)/C=C/C(C)C(C)C (stereo not drawn) do in these assays?
Tb PYK inh: -8%

How did Cc1nc(CCNC(=O)CC2C(=O)NCCN2Cc2ccccc2)sc1C (stereo not drawn) do in these assays?
Tb PYK inh: 6%; Sm TGR block: inconclusive; LmPK inhibitor: 5%; AMA1-RON2 inh: 0%; RE007 growth inh: -15%

What do the screens show for `COc1cccc(NC(=O)Cn2c(=O)n(CCCCC(=O)NCCc3ccccc3)c(=O)c3ccccc32)c1`?
Tb PYK inh: -3%; Sm TGR block: -1%

How did O=C(O)c1ccccc1NC(=O)N1c2ccccc2Sc2ccccc21 do in these assays?
Tb PYK inh: -5%; Sm TGR block: -21%

What do the screens show for `COc1cc(OC)c(OC)cc1/C=N/n1c(-c2n[nH]c3c2CCC3)n[nH]c1=S`?
Tb PYK inh: 2.5µM*; Sm TGR block: 10%; LmPK inhibitor: -20%; AMA1-RON2 inh: 97%; RE007 growth inh: 20%

How did CC(=O)N1CCc2c(sc3c2c(=O)n(-c2cc(Cl)ccc2C)c(=O)n3C)C1 do in these assays?
Tb PYK inh: 2%; Sm TGR block: -10%

How did COc1cccc(NS(=O)(=O)c2ccc3c(c2)C2C=CCC2C(c2ccc(C(=O)O)cc2)N3)c1 (stereo not drawn) do in these assays?
Tb PYK inh: inconclusive; Sm TGR block: inconclusive; LmPK inhibitor: 3%; AMA1-RON2 inh: inconclusive; RE007 growth inh: -25%

How did Cc1ccc(CNC(=O)C2CCC(=O)N(CC3CCCCC3)C2)o1 (stereo not drawn) do in these assays?
Tb PYK inh: -7%; Sm TGR block: 28µM*; LmPK inhibitor: -1%; AMA1-RON2 inh: -2%; RE007 growth inh: -25%

How did CSc1nnc(CNS(=O)(=O)c2ccc(F)cc2)n1C do in these assays?
Tb PYK inh: -4%; Sm TGR block: 0%; LmPK inhibitor: -1%; AMA1-RON2 inh: 14%; RE007 growth inh: -8%

How did Cc1ccc(NC(=O)c2cc(NC(=O)c3ccco3)ccc2N2CCOCC2)cc1 do in these assays?
Tb PYK inh: 0%; Sm TGR block: 1%; LmPK inhibitor: -2%; AMA1-RON2 inh: -2%; RE007 growth inh: -3%
